Test [1] addresses Retinoic acid receptor RXR-alpha (Homo sapiens) (UniProt P19793). Briefly: ATG_RXRa_TRANS: Attagene TRANS-FACTORIAL HepG2 Assay for human Retinoid X Receptor alpha (RXRa) (AID 2283012; active = hit-call score of the fitted dose curve at least 0.9, where 1 is the maximum). In short, it runs like this: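 Measures exogenous chimeric NR-GAL4 activity in transfected HepG2 liver cells after 24 h of dosing. Induced reporter mRNA was detected by RT-PCR with capillary electrophoresis, and gain of signal was analysed against DMSO.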

Test [2] concerns the target human Retinoid X Receptor beta (RXRb), RXRB (gene 6257) (UniProt P28702). Briefly: ATG_RXRb_TRANS: Attagene TRANS-FACTORIAL HepG2 Assay for human Retinoid X Receptor beta (RXRb) (AID 2283013; active = hit-call score of the fitted dose curve at least 0.9, where 1 is the maximum). In short, it runs like this: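 Chimeric receptor-Gal4 activity was assessed in transiently transfected human HepG2 cells after 24 h exposure. Transcripts from GAL4-UAS reporters were quantified by fluorescent RT-PCR and capillary electrophoresis, with DMSO as negative control and baseline.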

The target of test [3] is human Thyroid Receptor alpha (THRa1), THRA (gene 7067) (UniProt P10827). In words: ATG_THRa1_TRANS: Attagene TRANS-FACTORIAL HepG2 Assay for human Thyroid Receptor alpha (THRa1) (AID 2283014; active = hit-call score of the fitted dose curve at least 0.9, where 1 is the maximum). In short, it runs like this:
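Transcripts from GAL4-UAS-driven reporters, measured after 24 h compound exposure by RT-PCR plus capillary electrophoresis of 6-FAM-labeled fragments, were fitted for gain of signal relative to DMSO. Cells: transiently transfected HepG2 expressing NR-Gal4 chimeras.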

Read-out in test [4]: E-selectin (Homo sapiens) (UniProt P16581)
In words: BSK_3C_Eselectin: BioMAP Diversity Plus: 3C Assay for Eselectin Biomarker Activity (AID 2283015).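 For outcome: cell surface E-selectin protein quantified by ELISA 24 h after dosing.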 The settings on record: primary human endothelial cells (HUVEC); actives raise or lower the signal. In short, it runs like this: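 E-selectin ELISA readout, fitted bidirectionally relative to DMSO, taken 24 h post-dosing in HUVEC cultures of the 3C system. Overt cytotoxicity tracked with sulforhodamine B staining of parallel wells.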

Read-out in test [5]: Interleukin-1 alpha (IL1a), IL1A (gene 3552)
Briefly: BSK_BE3C_IL1a: BioMAP Diversity Plus: BE3C Assay for Interleukin-1 alpha (IL1a) Biomarker Activity (AID 2283016). The settings on record: primary human bronchial epithelial cells; actives raise or lower the signal. In short, it runs like this: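 Signal from IL-1a ELISA, taken 24 h after chemical dosing of human bronchial epithelial cells, is compared with DMSO as baseline using bidirectional curve fitting.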

Read-out in test [6]: Monocyte Chemoattractant Protein-1 (MCP1), CCL2 (gene 6347)
In words: BSK_3C_MCP1: BioMAP Diversity Plus: 3C Assay for Monocyte Chemoattractant Protein-1 (MCP1) Biomarker Activity (AID 2283017). The note with it: primary human endothelial cells (HUVEC); actives raise or lower the signal. In short, it runs like this:
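MCP-1 was measured by ELISA 24 h after dosing in primary HUVEC 3C cultures and fitted in both directions relative to DMSO; cytotoxicity was checked by SRB total-protein staining in parallel wells.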

Read-out in test [7]: Monocyte Chemoattractant Protein-1 (MCP1), CCL2 (gene 6347)
Briefly: BSK_4H_MCP1: BioMAP Diversity Plus: 4H Assay for Monocyte Chemoattractant Protein-1 (MCP1) Biomarker Activity (AID 2283018). The settings on record: primary human endothelial cells (HUVEC); actives raise or lower the signal. In short, it runs like this:
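Endothelial cells from umbilical vein were treated with test chemical, then after 24 h MCP-1 levels were quantified by ELISA; endpoint values came from bidirectional fitting with DMSO as baseline of activity.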

Read-out in test [8]: Human Leukocyte Antigen - DR isotype (HLADR), HLA-DRA (gene 3122)
In words: BSK_3C_HLADR: BioMAP Diversity Plus: 3C Assay for Human Leukocyte Antigen - DR isotype (HLADR) Biomarker Activity (AID 2283019).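 For outcome: ELISA of cell-surface HLA-DR on HUVEC 24 h after dosing.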 The note with it: primary human endothelial cells (HUVEC); actives raise or lower the signal. In short, it runs like this:
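Bidirectional fitting against DMSO was applied to the HLA-DR ELISA signal from human umbilical vein endothelial cells, 24 h post-dose. Cytotoxicity came from parallel SRB total-protein staining; 3C proliferation was counted by SRB at 48 h.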

Read-out in test [9]: Interleukin-8 (IL8), CXCL8 (gene 3576)
In words: BSK_3C_IL8: BioMAP Diversity Plus: 3C Assay for Interleukin-8 (IL8) Biomarker Activity (AID 2283020). The settings on record: primary human endothelial cells (HUVEC); actives raise or lower the signal. In short, it runs like this:
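Endothelial primary cells of human umbilical vein origin are dosed with chemical; after 24 h the IL-8 biomarker is measured by ELISA, and concentration–response is fitted in both directions versus DMSO.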

The nature of test [10]: BSK_3C_SRB: Viability Assessment in the BioMAP Diversity Plus: 3C Assay (AID 2283023).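 Note: fitted both ways against DMSO so a hit may be signal rise or drop.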 The note with it: primary human endothelial cells (HUVEC). In short, it runs like this: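 Cytotoxicity readout in parallel HUVEC 3C cultures: after 24 h compound exposure, cells fixed with 10% TCA, stained with 0.1% SRB and read at 560 nm. Gain or loss relative to DMSO fitted.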
Read-out in test [11]: Matrix Metallopeptidase 1 (MMP1), MMP1 (gene 4312)
In words: BSK_BE3C_MMP1: BioMAP Diversity Plus: BE3C Assay for Matrix Metallopeptidase 1 (MMP1) Biomarker Activity (AID 2283024). The settings on record: primary human bronchial epithelial cells; actives raise or lower the signal. In short, it runs like this: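 MMP1 signal, measured by ELISA after a 24 h chemical exposure of human primary bronchial epithelial cells, is analysed with bidirectional fitting using DMSO as negative control.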

Test [12] in a line: BSK_3C_Vis: BioMAP Diversity Plus: 3C Assay for Morphology Visualization (AID 2283025).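 Note: fitted both ways so gain or loss versus DMSO counts.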 The note with it: primary human endothelial cells (HUVEC). In short, it runs like this: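 Morphology read by light microscopy serves as a background control for the multiplexed 3C assay in human umbilical vein endothelial cells, taken 24 h after dosing, with DMSO as the negative control and bidirectional curve fitting.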

Test [13] can be described thus: BSK_4H_SRB: Viability Assessment in the BioMAP Diversity Plus: 4H Assay (AID 2283027).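 For AC50: curves fitted both ways versus DMSO so AC50 may be loss or gain.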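 Note: cells exposed to compound for 24 h before staining.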 The settings on record: primary human endothelial cells (HUVEC). In short, it runs like this: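 Cytotoxicity read-out in primary human endothelial cells: after 24 h compound exposure, cells were TCA-fixed (10%), stained with 0.1% SRB and absorbance taken at 560 nm. Values fitted in both directions relative to DMSO.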

The nature of test [14]: BSK_BE3C_SRB: Viability Assessment in the BioMAP Diversity Plus: BE3C Assay (AID 2283028).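 For AC50: fitted both ways so AC50 may mark signal gain or loss versus DMSO.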 The settings on record: primary human bronchial epithelial cells. In short, it runs like this:
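Cytotoxicity read-out: SRB (0.1%) staining of TCA-fixed (10%) human lung bronchial epithelial cells, absorbance 560 nm, 24 h post-dosing. Curves fitted both directions relative to DMSO.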

Read-out in test [15]: Thrombomodulin, THBD (gene 7056)
In words: BSK_3C_Thrombomodulin: BioMAP Diversity Plus: 3C Assay for Thrombomodulin Biomarker Activity (AID 2283029). The note with it: primary human endothelial cells (HUVEC); actives raise or lower the signal. In short, it runs like this: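 Endothelial cells from umbilical vein are dosed with test chemical and incubated 24 h. Thrombomodulin is then quantified by ELISA, with DMSO serving as negative control and activity baseline.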

Read-out in test [16]: Urokinase-type plasminogen activator receptor (uPAR), PLAUR (gene 5329)
Briefly: BSK_4H_uPAR: BioMAP Diversity Plus: 4H Assay for Urokinase-type plasminogen activator receptor (uPAR) Biomarker Activity (AID 2283030). The note with it: primary human endothelial cells (HUVEC); actives raise or lower the signal. In short, it runs like this: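 uPAR level read by ELISA on HUVEC cultures (BioMAP 4H) 24 h post-dosing, analyzed for gain or loss relative to DMSO. Parallel SRB staining assessed overt cytotoxicity.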

Test [17] deals with human RAR-related Orphan Receptor gamma (RORg), RORC (gene 6097) (UniProt P51449). In words: ATG_RORg_TRANS: Attagene TRANS-FACTORIAL HepG2 Assay for human RAR-related Orphan Receptor gamma (RORg) (AID 2283011; active = hit-call score of the fitted dose curve at least 0.9, where 1 is the maximum). In short, it runs like this:
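Reporter transcripts from a transfected RORg-GAL4 chimera in HepG2 cells were quantified 24 h after dosing by RT-PCR, 6-FAM labelling, HpaI digestion and capillary electrophoresis; increases over DMSO baseline were fitted.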

In test [18] the target is human Vitamin D Receptor (VDR), VDR (gene 7421) (UniProt P11473). Briefly: ATG_VDR_TRANS: Attagene TRANS-FACTORIAL HepG2 Assay for human Vitamin D Receptor (VDR) (AID 2283022; active = hit-call score of the fitted dose curve at least 0.9, where 1 is the maximum). In short, it runs like this:
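Transactivation by an exogenous VDR-Gal4 chimera in transiently transfected HepG2 cells was measured as reporter transcript level 24 hours after chemical treatment. RT-PCR products were analysed by capillary electrophoresis and fitted in the positive direction relative to DMSO.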

Read-out in test [19]: Monokine induced gamma interferon (MIG), CXCL9 (gene 4283)
Briefly: BSK_3C_MIG: BioMAP Diversity Plus: 3C Assay for Monokine induced gamma interferon (MIG) Biomarker Activity (AID 2283021). The settings on record: primary human endothelial cells (HUVEC); actives raise or lower the signal. In short, it runs like this:
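Endothelial primary cells (human umbilical vein) are dosed with test chemical in the 3C system. MIG levels are measured by ELISA at 24 h and fitted in both directions relative to DMSO.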

Read-out in test [20]: Pselectin, SELP (gene 6403)
In words: BSK_4H_Pselectin: BioMAP Diversity Plus: 4H Assay for Pselectin Biomarker Activity (AID 2283026). The note with it: primary human endothelial cells (HUVEC); actives raise or lower the signal. In short, it runs like this:
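Endothelial primary cells (human umbilical vein) are dosed, incubated 24 h, and assayed for surface P-selectin by ELISA; responses in either direction are fitted relative to the DMSO negative control.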

SMILES strings stand for the structures. Values joined by “and” are separate entries in the source; they are usually repeats but may differ in a detail not shown here. Identical values can stand only once. Records with an inconclusive call do not appear. A structure can be active in one record and inactive in another. Active and inactive are the calls of the source. Rule for the calls, unless noted: active = hit-call score of the fitted dose curve at least 0.9, where 1 is the maximum; inactive = score below 0.9.

Sequence of human Thyroid Receptor alpha (THRa1), THRA (gene 7067) (P10827 whole entry, looked up, the tested form may be a part): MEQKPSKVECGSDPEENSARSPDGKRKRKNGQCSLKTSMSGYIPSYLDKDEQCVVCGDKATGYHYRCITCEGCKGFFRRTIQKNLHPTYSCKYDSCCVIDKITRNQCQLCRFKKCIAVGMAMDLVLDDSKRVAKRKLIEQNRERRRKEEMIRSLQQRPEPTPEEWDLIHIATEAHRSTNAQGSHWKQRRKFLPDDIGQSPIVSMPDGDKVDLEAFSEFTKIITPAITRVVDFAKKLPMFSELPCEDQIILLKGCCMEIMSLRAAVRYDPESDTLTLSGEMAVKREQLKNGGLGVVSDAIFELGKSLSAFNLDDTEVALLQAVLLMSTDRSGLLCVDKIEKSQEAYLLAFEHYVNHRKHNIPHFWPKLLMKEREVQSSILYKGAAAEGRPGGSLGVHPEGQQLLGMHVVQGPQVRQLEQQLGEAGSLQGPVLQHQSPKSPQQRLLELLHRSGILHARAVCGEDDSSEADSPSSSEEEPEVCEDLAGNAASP
Sequence of human Retinoid X Receptor beta (RXRb), RXRB (gene 6257) (P28702 whole entry, looked up, the tested form may be a part): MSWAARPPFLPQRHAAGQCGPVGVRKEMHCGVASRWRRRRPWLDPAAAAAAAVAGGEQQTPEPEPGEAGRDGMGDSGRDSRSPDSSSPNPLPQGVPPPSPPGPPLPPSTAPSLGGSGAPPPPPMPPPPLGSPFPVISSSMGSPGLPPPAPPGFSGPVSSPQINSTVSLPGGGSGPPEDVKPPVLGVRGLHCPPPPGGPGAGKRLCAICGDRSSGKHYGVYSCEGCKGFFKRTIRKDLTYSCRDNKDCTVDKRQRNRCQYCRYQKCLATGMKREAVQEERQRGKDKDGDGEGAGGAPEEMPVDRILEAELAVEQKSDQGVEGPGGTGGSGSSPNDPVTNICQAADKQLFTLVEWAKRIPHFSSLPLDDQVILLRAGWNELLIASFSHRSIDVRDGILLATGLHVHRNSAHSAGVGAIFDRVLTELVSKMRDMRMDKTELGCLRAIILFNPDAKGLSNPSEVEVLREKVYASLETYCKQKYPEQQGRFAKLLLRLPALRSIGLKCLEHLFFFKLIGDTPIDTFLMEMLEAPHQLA
Sequence of E-selectin (Homo sapiens) (P16581 whole entry, looked up): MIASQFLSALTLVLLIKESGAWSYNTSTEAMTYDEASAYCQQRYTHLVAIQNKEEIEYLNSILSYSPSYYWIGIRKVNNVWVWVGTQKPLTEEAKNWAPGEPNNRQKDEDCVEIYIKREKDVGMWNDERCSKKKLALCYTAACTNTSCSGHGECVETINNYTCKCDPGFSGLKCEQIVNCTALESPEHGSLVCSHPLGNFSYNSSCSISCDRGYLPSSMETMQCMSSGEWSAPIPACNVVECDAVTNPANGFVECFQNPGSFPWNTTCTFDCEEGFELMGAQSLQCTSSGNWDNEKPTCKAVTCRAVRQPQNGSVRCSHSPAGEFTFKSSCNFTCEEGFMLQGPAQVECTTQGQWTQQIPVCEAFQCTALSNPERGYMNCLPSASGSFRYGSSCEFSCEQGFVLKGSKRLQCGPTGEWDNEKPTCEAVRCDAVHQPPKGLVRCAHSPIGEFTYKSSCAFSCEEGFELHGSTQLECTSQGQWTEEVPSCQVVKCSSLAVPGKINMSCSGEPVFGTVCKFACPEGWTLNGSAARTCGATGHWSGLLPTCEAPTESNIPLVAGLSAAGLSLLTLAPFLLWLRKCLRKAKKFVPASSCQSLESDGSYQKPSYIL
Sequence of Retinoic acid receptor RXR-alpha (Homo sapiens) (P19793 whole entry, looked up, the tested form may be a part): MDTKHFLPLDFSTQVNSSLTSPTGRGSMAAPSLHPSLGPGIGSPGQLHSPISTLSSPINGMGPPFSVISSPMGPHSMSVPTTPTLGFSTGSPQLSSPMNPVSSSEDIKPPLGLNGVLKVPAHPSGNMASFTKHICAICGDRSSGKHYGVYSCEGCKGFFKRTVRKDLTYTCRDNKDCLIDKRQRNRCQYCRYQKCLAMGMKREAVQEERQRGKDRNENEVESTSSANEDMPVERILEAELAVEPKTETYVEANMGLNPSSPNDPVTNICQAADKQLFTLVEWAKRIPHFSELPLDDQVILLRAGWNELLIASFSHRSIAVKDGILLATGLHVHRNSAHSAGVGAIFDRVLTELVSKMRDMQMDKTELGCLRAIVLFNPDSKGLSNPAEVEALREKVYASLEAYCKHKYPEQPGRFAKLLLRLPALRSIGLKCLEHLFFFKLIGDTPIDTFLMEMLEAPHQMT
Sequence of human Vitamin D Receptor (VDR), VDR (gene 7421) (P11473 whole entry, looked up, the tested form may be a part): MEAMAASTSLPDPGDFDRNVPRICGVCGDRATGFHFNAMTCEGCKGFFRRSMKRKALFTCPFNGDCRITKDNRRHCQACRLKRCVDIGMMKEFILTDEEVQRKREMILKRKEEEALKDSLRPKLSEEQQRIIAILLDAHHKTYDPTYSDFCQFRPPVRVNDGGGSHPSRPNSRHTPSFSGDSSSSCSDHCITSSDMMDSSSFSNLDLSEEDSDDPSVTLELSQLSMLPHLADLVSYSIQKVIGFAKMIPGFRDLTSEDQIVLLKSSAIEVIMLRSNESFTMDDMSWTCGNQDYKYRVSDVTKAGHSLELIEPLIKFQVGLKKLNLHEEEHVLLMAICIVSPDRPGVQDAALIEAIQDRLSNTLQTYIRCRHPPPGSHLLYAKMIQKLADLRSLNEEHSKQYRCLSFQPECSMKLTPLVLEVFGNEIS
Sequence of human RAR-related Orphan Receptor gamma (RORg), RORC (gene 6097) (P51449 whole entry, looked up, the tested form may be a part): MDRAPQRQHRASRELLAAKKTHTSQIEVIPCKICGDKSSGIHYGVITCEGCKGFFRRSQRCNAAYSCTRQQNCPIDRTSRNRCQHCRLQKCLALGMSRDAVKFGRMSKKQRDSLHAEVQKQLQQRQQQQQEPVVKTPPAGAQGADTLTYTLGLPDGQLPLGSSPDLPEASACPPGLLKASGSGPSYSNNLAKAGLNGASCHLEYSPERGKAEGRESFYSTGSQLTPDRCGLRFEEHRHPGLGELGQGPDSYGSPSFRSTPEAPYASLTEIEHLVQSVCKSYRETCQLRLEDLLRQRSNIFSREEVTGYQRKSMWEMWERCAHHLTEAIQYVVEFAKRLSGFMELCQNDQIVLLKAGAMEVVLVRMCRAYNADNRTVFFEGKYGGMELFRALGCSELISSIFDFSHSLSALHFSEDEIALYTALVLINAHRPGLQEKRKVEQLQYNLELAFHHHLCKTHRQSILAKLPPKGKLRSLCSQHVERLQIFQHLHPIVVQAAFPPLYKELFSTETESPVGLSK

Turning to `c1ccc(CNc2ncnc3c2ncn3C2CCCCO2)cc1` (stereo not given), the compound was called inactive in test [1].
In general, AC50 refers to the midpoint of the concentration-response curve, whichever way the signal moves. Turning to `CCOC(=O)CN[C@@H](C(=O)N1CC[C@H]1C(=O)NCc1ccc(/C(N)=N/O)cc1)C1CCCCC1`, the result in test [1], in test [3], in test [4], in test [5], in test [6] and in test [7] was inactive. For the same compound, the outcome in [8], in [9], in [10], in test [11], in test [12] and in test [13] was inactive. For the same compound, the outcome in test [14], in [15] and in test [16] was inactive. The AC50 in test [2] is 1.42 µM (active).
`O=C(Nc1ccc(Cl)c(Cl)c1)c1cc(Cl)cc(Cl)c1O`: the call in test [17], in test [2] and in test [18] was inactive. The concentration at half-maximal activity (AC50) in test [3] is 1.35 µM (active).
Consider `CCCCCCCCCC=CCC1CC(=O)OC1=O` (stereo not given), for which the call in test [17], in test [2] and in test [18] was inactive.
With `O=P(O)(O)CCC(F)(F)C(F)(F)C(F)(F)C(F)(F)C(F)(F)C(F)(F)F`, the compound was classed as inactive in [1], in test [3], in [4], in test [5], in test [6] and in [7]. The result in [8], in [9], in [19], in test [10], in [11] and in test [13] was inactive. Further, the result in test [14], in test [15] and in [16] was inactive. Also, the AC50 was 40 µM (active) in test [11] and 22.7 µM (active) in test [15].
For the compound `CCCCCCCCCCCC[N+](C)(C)CCCCCCCCCCCC`, the compound was classed as inactive in test [1] and in test [3].
Take `C=CC(=O)OCCN(CC)CC`: the result in test [1], in test [3] and in test [18] was inactive.
As to `C=CCOCC(CO)(CO)CO`, the compound was classed as inactive in test [1], in test [2] and in test [18].
As for `C[N+](C)(CCCNS(=O)(=O)CCC(F)(F)C(F)(F)C(F)(F)C(F)(F)C(F)(F)C(F)(F)F)CC(=O)[O-]`, the call in [1], in test [2], in test [3] and in test [18] was inactive.
For `CNNCc1ccc(C(=O)NC(C)C)cc1`, the outcome in [1], in test [2], in test [3] and in test [18] was inactive.
On to `CCCCCCCCCCCC(=O)O`, for which the result in test [1] and in [3] was inactive.
`O=S(=O)(O)c1ccccc1`: the result in [1], in test [2] and in test [18] was inactive.
On to `O=C(CC(=O)C(F)(F)C(F)(F)C(F)(F)F)c1cccs1`, for which the compound was called inactive in [1], in test [2], in [3], in test [18] and in test [15]. Also, the half-maximal activity concentration (AC50) in [4] is 51.4 µM (active) and 52.5 µM (active); in [5], 29.5 µM (active) and 28.9 µM (active); in [6], 40 µM (active) and 41.2 µM (active); in test [7], 23.5 µM (active) and 29.1 µM (active); in test [9], 15.8 µM (active) and 17.3 µM (active); in [10], 24.1 µM (active) and 43.7 µM (active). The AC50 in test [11] was 43.6 µM (active) and 45.2 µM (active); in test [13], 34.4 µM (active) and 44.3 µM (active); in test [14], 30 µM (active) and 37.9 µM (active); in test [16] it was 49.1 µM (active) and 54.8 µM (active).
For `CCCCC(CC)C(=O)OCCOCCOCCOCCOC(=O)C(CC)CCCC` (stereo not given), the compound was called inactive in [1], in test [3], in test [5], in test [6], in [7] and in test [9]. For the same compound, the result in [19], in [18], in test [10], in [11], in test [12] and in test [20] was inactive. The result in [13], in test [14], in test [15] and in test [16] was inactive. Also, the AC50 in [4] is 13.6 µM (active); in test [8] it was 11.4 µM (active).

These data come from PubChem BioAssay (EPA / NIEHS).
